target: ATG13; experiment: pooled miR-30 sensor sort-seq; sequence = guide strand; settings: shRNA
Also: reference of the scale not given here.

Sequence | sensor-assay potency score (higher = more potent)
TTGGAGAAGATGATGAACGAGT | 0.0356
TATCATAACAAAGTCATCATGG | 0.359
TGACAGTCTGTTGTACACCGTG | -0.356
TTCAGCAGCAATGACAGTCTGT | 0.524
TTGAGAGTCTTCTACAGACGGG | -0.452
AAATTTAATAAACTTGTCCAGG | -1.15
TTCAGTATCCTCACTACTGGAG | -0.0842
TTCAAGACACCATATTTCCAGC | -0.751
TTGATTTCTTTATCACACTTTT | -0.851
TTTATCACACTTTTCATTCATT | -0.513
TTGCTAAGTTGAACCAATCTGA | 0.054

target: ATG16L1; experiment: as above; settings: shRNA

Sequence | sensor-assay potency score (higher = more potent)
TTTTTCTCCAAATACTTCCCAA | -0.436
ATGAGTATCCACATTGTCCTGG | -0.348
TATCATTGCAACTGGATCCTGC | 0.235
TTCCCTGTGAGCACACTCCAGA | -0.634
TTTCTTGTGTAATTCAGTCAGT | -0.093
TTGTAGCTGATTGTCATTCCAT | -0.0295
TTTTGCTTCATTCATCTGCATC | -1.44
